# High-throughput results as filed in PubChem BioAssay.
# Pf growth 48h = P. falciparum growth inhibition at 48 hours (one generation); Potency, µM (titrated, usually from 28.7 µM), inactives show at the top dose activity change, negative = inhibition, hits mostly inhibitors; AID 504832; P. falciparum luciferase growth in erythrocytes, 48 h; 310,000 tested, 5.9% active; also: potency is read from the fitted curve at half-maximal effect; % is scaled to controls: 0 for no effect and ±100 for the full control effect
#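 First compound was added to culture medium, then infected red cells at 0.1% parasitemia and 2% hematocrit (final). After incubation at 37 C under 5% CO2, luciferase detection reagent was dispensed and light output recorded.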
# NS1 inh = inhibitors of influenza NS1 protein function; Potency, µM (titrated, usually from 46.1 µM), for the others: at the top dose activity, positive = more growth; 270,000 tested, 0.4% active; AID 2326; calls by dose curve; also: potency is read from the fitted curve at half-maximal effect; actives are rising curves; nearly all actives have a fitted effect of over 50% in size
#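 A cell-based growth assay was used: compounds that relieve NS1-induced slow growth of budding yeast raise OD600. Assay medium was yeast nitrogen base with ammonium sulphate and -URA supplement, pH 6.0, with 2% galactose.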
# Shiga inhibitor = inhibitors of Shiga toxin in Vero cells; Vero cells, Shiga toxin protein synthesis inhibition reporter; inhibition, % at 38.7 µM; 290,000 tested, 9.2% active; AID 2315; in the data active = inhibition mostly above about 28%, no sharp cut-off; inactive = mostly below about 43%; also: 0% is about no effect
# Cycloheximide cs = affects cycloheximide protein synthesis inhibition readout, counter-screen; cell reporter, cycloheximide protein synthesis inhibition counterscreen; max response, %; 300,000 tested, 12% active; AID 2314; in the data active = max response mostly above about 13%, no sharp cut-off; inactive = mostly below about 14%; also: read at 38.3 µM for the half of the compounds with a filed dose; 0% is about no effect
# Pf growth 96h = inhibits malaria parasite growth, 96 h; P. falciparum luciferase reporter growth, 96 h; Potency, µM (doses to about 28.7 µM), for inactives: at the highest dose activity change, negative = inhibition, hits mostly inhibitors; 320,000 tested, 6.9% active; AID 504834; also: potency is read from the fitted curve at half-maximal effect; % is scaled to controls: 0 for no effect and ±100 for the full control effect
#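 Infected RBCs, 2% Hct / 0.05% parasitemia final; luciferase-reporter P. falciparum; cpd 96 h, 37 C, 5% CO2; luciferase detection reagent; luminescence.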
# FBPA Giardia inh = blocks Giardia fructose-bisphosphate aldolase activity. 290,000 tested, 0.71% active. Potency, µM (doses to about 59.6 µM), for the others: at the highest dose activity, negative = inhibition, actives largely listed as inhibitors. purified Giardia FBPA. A8B2U2; also: potency is read from the fitted curve at half-maximal effect; % is scaled to controls: 0 for no effect and ±100 for the full control effect; nearly all actives have a fitted effect of over 55% in size
# Target sequence (A8B2U2 whole entry, looked up): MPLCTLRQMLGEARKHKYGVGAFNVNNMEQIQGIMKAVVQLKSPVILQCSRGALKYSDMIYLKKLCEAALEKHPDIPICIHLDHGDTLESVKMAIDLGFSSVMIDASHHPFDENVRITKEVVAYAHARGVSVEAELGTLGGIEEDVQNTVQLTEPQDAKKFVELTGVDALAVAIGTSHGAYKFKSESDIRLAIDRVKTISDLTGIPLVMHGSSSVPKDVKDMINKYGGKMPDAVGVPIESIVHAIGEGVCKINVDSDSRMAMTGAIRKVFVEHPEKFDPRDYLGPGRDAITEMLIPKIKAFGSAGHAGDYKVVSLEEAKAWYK
#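 40 nM FBPA preincubated 10 min at RT with compound (up to 57.5 uM final), then substrate plus GAPDH/TPI/NAD/arsenate coupling and diaphorase/resazurin added. Fluorescence read after 20 min at RT, 525/598 nm.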
# An asterisk follows results filed as active; i = inactive; ? = inconclusive; · = no result shown; [ ] = another dose, or the depositor's remark. Shown are actives, neighbours in structure and some others; about 21% of the full set was active somewhere. Unless noted, calls follow the shape of the dose curve; as a rule, active = well fitted curve in the direction sought with a large enough effect; inconclusive = small, poorly fitted or top-dose-only effect, or another doubt; inactive = no such curve, though single readings can be large; an effect the other way counts as inactive or inconclusive.
SMILES,Pf growth 48h,NS1 inh,Shiga inhibitor,Cycloheximide cs,Pf growth 96h,FBPA Giardia inh
COc1cc(OC)cc(C(=O)NC(=S)NNC(=O)[C@H]2C[C@@H]2c2ccccc2)c1,?,-36.4%,9.4,-0.7,-16.7%,?
CCOC(=O)C1=C(CC)OC(N)=C(C#N)C1c1ccsc1 (centres undefined),-6.7%,1.7%,-8.0,3.4,13.1µM*,-22.1%
CCc1cc(C(=O)OCC(=O)N2CCC(c3ccccc3)=N2)sc1C,15.6%,5.5%,-13.3,-3.6,5.7%,·
Cn1c(=O)c(CCc2ccccc2)nc2cnc(N3CCOCC3)nc21,·,·,·,·,·,2.6%
CC(c1nnnn1C(C)(C)C)N(Cc1cccnc1)Cc1ccccc1Cl (centres undefined),13.1µM*,2.1%,-15.6,-4.4,·,-0.7%
CCCCn1c2nc3ccccc3nc2c2c(=O)n(C(C)CC)cnc21 (centres undefined),19.3%,-3.3%,-23.2,-4.4,9.2%,0.8%
COC(=O)Oc1ccccc1C(=O)O,·,·,·,·,·,2.9%
CC1(C)CC2CC(C)(CN2S(=O)(=O)c2ccc(F)cc2F)C1 (centres undefined),?,·,·,·,1.8%,·
O=C(O)/C=C/C(=O)NNC(=O)c1cccc(Br)c1,19.9%,-3.5%,38.6*,25.0*,19.7%,-0.5%
Cc1ccc(NC(=O)COC(=O)Cn2cnc3ccccc32)cc1S(=O)(=O)N(C)C,-9.3%,12.7%,-1.1,-5.5,?,9.7%
CS(=O)(=O)c1ccc2nc(NC(=O)Nc3cccc(Cl)c3)sc2c1,?,26.9%,107.0*,31.5*,?,-2.8%
Cc1csc(NC(=O)c2ccc(Br)s2)n1,112.1%,-29.2%,136.5*,42.6*,132.5%,-14.1%
O=C(Nc1ccc(OC(F)F)c(Cl)c1)c1ccccn1,186.2%,·,93.9*,41.3*,i,-8.8%
O=C(Nc1cccc(-c2nc3ccccc3s2)c1)c1ccc2c(c1)OCO2,64.9%,10.3%,-1.8,14.7,42.0%,·
CCC(C)(C)n1nnnc1C(c1ccc(C)cc1)N1CCC(C)CC1 (centres undefined),10.4µM*,-26.3%,16.1,8.2,144.5%,-14.2%
CCOc1ccccc1NC(=S)NC1CCCCC1,?,-43.9%,-9.3,6.4,0.0%,-0.4%
CCOC(=O)Cc1csc(NC(=O)Nc2cccc(Cl)c2)n1,12.1%,1.7%,25.7,8.9*,-26.6%,4.2%
O=c1c2ccccc2cnn1CCOc1cccc(Br)c1,?,-12.7%,120.0*,51.4*,9.28µM*,-10.6%
Cc1cccc(N=Nc2c(C)[nH]n(C(N)=S)c2=O)c1C,5.8%,2.2%,13.2,18.7,21.5%,7.2%
CCCc1nnc(NC(=O)C2CC(=O)N(C3CCCC3)C2)s1 (centres undefined),-4.4%,-5.3%,-11.5,-2.1,9.2%,4.2%
C=CCn1c(N)cc(=O)nc1SCC(=O)Nc1ccc(C(=O)OCC)cc1,8.1%,10.9%,-2.0,-4.4,-17.8%,-5.6%
O=C(Oc1ccc2ccccc2c1)c1ccccc1,·,-10.7%,94.2,22.5*,19.7%,0.3%
O=C(N/N=C/c1ccncc1)c1cccc(S(=O)(=O)Nc2ccc(Cl)cc2)c1,-22.0%,3.2%,20.0,2.4,-44.9%,-26.9%
O=c1c(CN2CCN(c3cccc(Cl)c3)CC2)coc2c(Cl)cc(Cl)cc12,?,0.5%,-14.6,-2.8,55.5%,1.0%
CC1CCC2C(=O)N(c3ccc(Cc4ccncc4)cc3)C(=O)C2C1 (centres undefined),32.1%,0.0%,-12.2,0.4,?,8.1%
SMILES,Pf growth 48h,NS1 inh,Shiga inhibitor,Cycloheximide cs,Pf growth 96h,FBPA Giardia inh
Cc1ccccc1NC(=O)c1snc2c(=O)[nH]cnc12,14.1%,·,3.3,-1.0,4.1%,3.6%
Nc1nc(CCl)nc(Nc2cccc3ccccc23)n1,?,7.0%,15.1,8.3,13.1µM*,-5.1%
CCOC(=O)c1ccc2[nH]c3c(c2c1)CCCC3,30.4%,-31.8%,86.8*,51.0*,?,0.5%
Cc1oc(-c2ccccc2Cl)nc1CS(=O)CC(=O)N1CCN(c2ccccc2)CC1 (centres undefined),3.9%,-10.0%,-2.1,1.0,?,·
O=C(c1ccc(-n2cccn2)cc1)N1CCc2ccccc2C1,38.4%,-61.1%,33.6,24.3*,57.2%,0.7%
Cc1c(/C=N/NC(=O)C(C)(C)Oc2ccc(Cl)cc2)cnn1C,0.5%,-0.3%,-21.5,-1.6,·,5.9%
CCC(C)n1c(SCc2ccccc2)nc2ccsc2c1=O (centres undefined),?,-22.8%,5.9,-3.9,4.15µM*,-2.1%
O=C(NCc1ccccc1)C(=O)Nc1cccc(C(=O)O)c1,236.4%,5.4%,157.9*,61.3*,287.6%,1.3%
COc1ccccc1C(=O)NC(=S)Nc1ccc(Cc2ccncc2)cc1,?,11.3%,41.9*,19.8*,2.6%,?
Cc1ccc2nc(N(CCCN(C)C)C(=O)c3cc4ccccc4oc3=O)sc2c1,?,4.6%,21.4,18.0,10.4µM*,-4.2%
CCc1ccc2[nH]c(=O)c(CN(Cc3ccc(OC)cc3)Cc3nnnn3CCOC)cc2c1,1.85µM*,-38.6%,-16.4,2.7,?,?
Cc1cc(Br)ccc1OCC(=O)NNC(=O)C(=O)Nc1ccccc1,41.9%,-3.8%,50.3*,12.9,74.0%,-2.0%
CSc1ncc(C(=O)Nc2cc(C)ccc2C)c(C)n1,0.0%,5.7%,-5.4,-3.2,?,-9.2%
COCCNC(=O)C(=O)Nc1cccc(Br)c1,·,-6.6%,39.9,22.9*,87.6%,0.3%
OCc1ccccc1OCCOc1ccc(Cl)c2cccnc12,37.1%,·,57.5,27.3*,15.1%,-17.8%
CCNc1nc(Oc2ccc(C(=O)OCC)cc2)nc(SC)n1,11.7µM*,-32.3%,-18.7,-4.3,5.7%,-1.3%
Cc1ccc(C(=O)Nc2ccc(C(=O)O)cc2)cc1S(=O)(=O)NCc1ccccc1,16.1%,·,17.6,-6.1,?,1.7%
